# In the supplement of paper PMC11006884:
# Targets with a hit are over-represented here; the source holds about 6,500 in all. About 2% of all pairs of compound and target were hits. Values without a mark were called inactive.
# Compound: COC(=O)C#Cc1ccccc1 [methyl 3-phenylpropiolate]
# Assay: log2 ratio of iodoacetamide-alkyne labeling of the cysteine site, DMSO over compound (competition); higher = stronger covalent engagement of the cysteine by the compound, active = 1 or more
# Settings: 500 µM; treatment time 1 h; system: HEK293T cell lysate
# Method in brief: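 HEK293T lysate at 2 mg/mL was treated with vehicle or electrophile (500 µM) for 1 h at ambient temperature, then labelled with iodoacetamide alkyne (1 h), clicked to sCIP-TMT reagents, pooled, digested with trypsin overnight at 37 °C, enriched on streptavidin and eluted with acid. Peptides were analysed by Orbitrap Eclipse LC-MS/MS with FAIMS and quantified in FragPipe, using duplicate channels and three replicates, with cysteines quantified in only one replicate excluded. The log2 competition ratio for each cysteine is the mean control-channel reporter intensity divided by the mean compound-channel reporter intensity.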
# Chain of UniProt Q9NRX1 (Q9NRX1 whole entry): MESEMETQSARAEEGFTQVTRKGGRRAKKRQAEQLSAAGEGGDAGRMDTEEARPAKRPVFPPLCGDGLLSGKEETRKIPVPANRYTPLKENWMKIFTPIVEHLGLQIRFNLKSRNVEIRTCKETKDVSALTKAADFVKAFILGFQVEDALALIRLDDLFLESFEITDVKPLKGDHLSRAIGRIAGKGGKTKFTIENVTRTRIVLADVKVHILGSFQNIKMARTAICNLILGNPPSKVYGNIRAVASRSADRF
# Chain of UniProt Q9NTJ3 (Q9NTJ3 whole entry, looked up): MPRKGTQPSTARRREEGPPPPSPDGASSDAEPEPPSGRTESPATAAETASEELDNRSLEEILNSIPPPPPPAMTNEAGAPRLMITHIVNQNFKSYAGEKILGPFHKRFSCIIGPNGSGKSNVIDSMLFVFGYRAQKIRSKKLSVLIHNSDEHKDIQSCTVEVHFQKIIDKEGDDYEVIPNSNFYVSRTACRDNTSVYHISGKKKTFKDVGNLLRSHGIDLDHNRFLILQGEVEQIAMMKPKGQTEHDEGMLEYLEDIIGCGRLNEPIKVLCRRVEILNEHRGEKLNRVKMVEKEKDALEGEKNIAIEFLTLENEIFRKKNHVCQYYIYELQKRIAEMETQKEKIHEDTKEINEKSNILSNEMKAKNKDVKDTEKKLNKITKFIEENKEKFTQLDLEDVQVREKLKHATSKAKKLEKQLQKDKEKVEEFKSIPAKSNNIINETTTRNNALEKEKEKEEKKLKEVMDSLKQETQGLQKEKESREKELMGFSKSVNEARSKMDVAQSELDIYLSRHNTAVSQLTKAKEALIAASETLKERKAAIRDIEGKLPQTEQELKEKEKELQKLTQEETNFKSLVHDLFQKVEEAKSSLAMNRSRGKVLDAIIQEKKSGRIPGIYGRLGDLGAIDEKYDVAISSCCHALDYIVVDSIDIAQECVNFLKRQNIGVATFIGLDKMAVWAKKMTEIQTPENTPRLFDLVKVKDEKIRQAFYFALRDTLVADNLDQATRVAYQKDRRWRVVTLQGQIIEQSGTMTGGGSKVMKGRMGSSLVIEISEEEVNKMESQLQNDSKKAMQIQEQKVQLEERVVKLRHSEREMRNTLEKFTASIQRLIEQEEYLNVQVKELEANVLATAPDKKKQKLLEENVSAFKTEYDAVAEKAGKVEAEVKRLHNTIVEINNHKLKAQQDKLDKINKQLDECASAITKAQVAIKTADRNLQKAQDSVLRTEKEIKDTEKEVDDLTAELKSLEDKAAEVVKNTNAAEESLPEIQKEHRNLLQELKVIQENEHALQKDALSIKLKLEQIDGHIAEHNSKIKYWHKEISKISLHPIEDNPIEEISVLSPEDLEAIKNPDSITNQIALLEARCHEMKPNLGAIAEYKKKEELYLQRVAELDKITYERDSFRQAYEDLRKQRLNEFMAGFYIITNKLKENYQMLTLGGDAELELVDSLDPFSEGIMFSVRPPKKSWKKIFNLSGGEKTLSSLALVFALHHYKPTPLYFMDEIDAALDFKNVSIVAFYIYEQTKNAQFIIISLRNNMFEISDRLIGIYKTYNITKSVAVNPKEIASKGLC
# Chain of UniProt Q9UIG0 (Q9UIG0 whole entry, looked up): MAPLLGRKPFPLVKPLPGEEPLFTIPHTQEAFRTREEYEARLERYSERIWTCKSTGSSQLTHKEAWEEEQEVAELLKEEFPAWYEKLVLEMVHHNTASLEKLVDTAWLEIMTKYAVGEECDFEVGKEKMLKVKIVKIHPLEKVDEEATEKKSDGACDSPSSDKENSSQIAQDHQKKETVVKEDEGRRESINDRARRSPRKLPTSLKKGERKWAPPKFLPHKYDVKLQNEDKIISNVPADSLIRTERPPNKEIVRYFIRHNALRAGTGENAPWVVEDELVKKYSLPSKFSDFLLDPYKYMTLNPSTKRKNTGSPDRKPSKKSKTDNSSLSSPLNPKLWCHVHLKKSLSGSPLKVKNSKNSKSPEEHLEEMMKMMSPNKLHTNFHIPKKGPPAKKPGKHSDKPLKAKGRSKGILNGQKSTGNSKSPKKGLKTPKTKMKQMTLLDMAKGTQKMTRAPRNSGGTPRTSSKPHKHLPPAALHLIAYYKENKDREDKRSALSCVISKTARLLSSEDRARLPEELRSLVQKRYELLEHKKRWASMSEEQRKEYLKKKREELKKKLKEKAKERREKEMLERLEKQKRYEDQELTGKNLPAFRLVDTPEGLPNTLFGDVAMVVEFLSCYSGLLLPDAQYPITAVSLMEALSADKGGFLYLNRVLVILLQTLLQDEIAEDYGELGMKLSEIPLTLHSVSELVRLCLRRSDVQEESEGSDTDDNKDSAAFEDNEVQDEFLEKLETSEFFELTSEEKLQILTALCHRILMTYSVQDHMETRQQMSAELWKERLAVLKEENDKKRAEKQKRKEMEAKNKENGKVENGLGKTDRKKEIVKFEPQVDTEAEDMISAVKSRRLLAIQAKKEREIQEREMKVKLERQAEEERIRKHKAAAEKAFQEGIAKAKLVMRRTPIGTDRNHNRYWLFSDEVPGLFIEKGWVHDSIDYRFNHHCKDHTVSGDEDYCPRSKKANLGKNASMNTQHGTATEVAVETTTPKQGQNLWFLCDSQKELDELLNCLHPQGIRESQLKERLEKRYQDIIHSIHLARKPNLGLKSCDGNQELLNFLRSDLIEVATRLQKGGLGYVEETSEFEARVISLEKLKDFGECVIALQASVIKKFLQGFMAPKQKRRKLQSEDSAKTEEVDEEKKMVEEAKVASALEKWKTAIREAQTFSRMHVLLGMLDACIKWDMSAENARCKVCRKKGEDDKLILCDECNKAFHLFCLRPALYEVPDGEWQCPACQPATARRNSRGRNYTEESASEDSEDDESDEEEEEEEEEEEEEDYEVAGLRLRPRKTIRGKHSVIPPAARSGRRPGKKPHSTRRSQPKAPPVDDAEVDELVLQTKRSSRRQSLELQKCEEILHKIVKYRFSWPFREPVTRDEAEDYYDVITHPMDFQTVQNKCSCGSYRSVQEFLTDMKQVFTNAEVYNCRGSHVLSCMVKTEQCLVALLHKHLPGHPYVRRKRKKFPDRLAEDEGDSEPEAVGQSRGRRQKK
# Chain of UniProt Q9P258 (Q9P258 whole entry, looked up): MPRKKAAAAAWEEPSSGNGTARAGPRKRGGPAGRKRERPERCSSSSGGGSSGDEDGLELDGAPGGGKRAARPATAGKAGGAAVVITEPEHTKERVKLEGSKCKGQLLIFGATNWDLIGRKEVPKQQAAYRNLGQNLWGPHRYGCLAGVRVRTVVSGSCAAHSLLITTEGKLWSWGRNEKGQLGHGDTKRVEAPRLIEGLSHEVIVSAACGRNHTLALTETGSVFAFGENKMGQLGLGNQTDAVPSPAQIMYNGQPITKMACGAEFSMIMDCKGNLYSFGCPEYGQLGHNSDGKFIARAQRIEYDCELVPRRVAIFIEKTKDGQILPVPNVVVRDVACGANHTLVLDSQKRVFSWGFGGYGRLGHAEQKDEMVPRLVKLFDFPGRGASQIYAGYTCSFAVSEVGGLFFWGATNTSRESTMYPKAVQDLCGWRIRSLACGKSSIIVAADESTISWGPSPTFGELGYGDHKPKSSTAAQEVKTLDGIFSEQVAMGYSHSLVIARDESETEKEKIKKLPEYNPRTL
# Chain of UniProt Q9P2R3 (Q9P2R3 whole entry, looked up): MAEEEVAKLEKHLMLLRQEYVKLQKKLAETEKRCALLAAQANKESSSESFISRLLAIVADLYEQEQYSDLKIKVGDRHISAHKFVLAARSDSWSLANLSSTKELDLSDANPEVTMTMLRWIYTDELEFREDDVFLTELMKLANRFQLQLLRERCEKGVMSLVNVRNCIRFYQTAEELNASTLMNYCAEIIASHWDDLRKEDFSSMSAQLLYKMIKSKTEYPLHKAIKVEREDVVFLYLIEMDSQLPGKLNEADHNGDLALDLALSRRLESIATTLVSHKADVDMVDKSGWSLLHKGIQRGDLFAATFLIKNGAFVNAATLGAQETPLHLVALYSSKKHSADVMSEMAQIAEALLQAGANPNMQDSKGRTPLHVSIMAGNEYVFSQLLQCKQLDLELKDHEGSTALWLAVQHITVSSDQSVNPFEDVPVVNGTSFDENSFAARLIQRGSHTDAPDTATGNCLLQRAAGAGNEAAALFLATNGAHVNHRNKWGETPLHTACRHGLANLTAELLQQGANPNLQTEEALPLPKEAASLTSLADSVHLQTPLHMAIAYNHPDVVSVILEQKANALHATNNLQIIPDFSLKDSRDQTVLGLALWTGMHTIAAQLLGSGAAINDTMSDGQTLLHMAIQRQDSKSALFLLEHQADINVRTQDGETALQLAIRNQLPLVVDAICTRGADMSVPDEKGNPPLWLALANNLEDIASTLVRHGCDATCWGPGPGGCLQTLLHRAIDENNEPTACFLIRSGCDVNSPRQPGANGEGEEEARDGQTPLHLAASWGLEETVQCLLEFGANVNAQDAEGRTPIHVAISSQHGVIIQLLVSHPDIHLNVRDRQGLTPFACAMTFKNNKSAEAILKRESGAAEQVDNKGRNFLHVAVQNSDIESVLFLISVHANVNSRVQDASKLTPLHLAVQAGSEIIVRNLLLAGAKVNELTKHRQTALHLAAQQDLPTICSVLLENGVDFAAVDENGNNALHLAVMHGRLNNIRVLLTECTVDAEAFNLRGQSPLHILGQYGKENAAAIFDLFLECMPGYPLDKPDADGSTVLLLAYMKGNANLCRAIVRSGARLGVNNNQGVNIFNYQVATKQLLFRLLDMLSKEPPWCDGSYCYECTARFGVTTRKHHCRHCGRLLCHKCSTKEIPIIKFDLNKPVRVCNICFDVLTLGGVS
# Chain of UniProt Q9UK45 (Q9UK45 whole entry, looked up): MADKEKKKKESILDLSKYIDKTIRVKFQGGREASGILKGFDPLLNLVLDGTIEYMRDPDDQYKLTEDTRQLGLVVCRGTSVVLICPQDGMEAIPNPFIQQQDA
# Chain of UniProt Q9Y3C8 (Q9Y3C8 whole entry): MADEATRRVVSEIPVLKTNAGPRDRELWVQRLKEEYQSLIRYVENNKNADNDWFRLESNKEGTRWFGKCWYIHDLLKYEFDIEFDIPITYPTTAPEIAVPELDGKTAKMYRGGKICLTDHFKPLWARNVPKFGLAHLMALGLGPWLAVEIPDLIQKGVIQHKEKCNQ
row,Target,log2 ratio of iodoacetamide-alkyne labeling
1,RABGAP1 C1026 (UniProt Q9Y3P9),-0.252
2,KCTD3 C606 (UniProt Q9Y597),1.08 (active)
3,EIF2B3 C64 (UniProt Q9NR50),0.548
4,NFU1 C213 (UniProt Q9UMS0),0.895
5,UFC1 C116 (UniProt Q9Y3C8),0.115
6,CACYBP C173 (UniProt Q9HB71),0.182
7,GNL3 C234 (UniProt Q9BVP2),0.259
8,CTSZ C92 (UniProt Q9UBR2),-0.349
9,AIM1 C976 (UniProt Q9Y4K1),0.347
10,BAZ1B C953 (UniProt Q9UIG0),1.28 (active)
11,IARS2 C91 (UniProt Q9NSE4),0.81
12,LARS C554 (UniProt Q9P2J5),1.74 (active)
13,ANKFY1 C460 (UniProt Q9P2R3),1.44 (active)
14,BCLAF1 C688 (UniProt Q9NYF8),0.524
15,SETD2 C958 (UniProt Q9BYW2),1.02 (active)
16,RACGAP1 C419 (UniProt Q9H0H5),0.303
17,ACTR6 C339 (UniProt Q9GZN1),0.248
18,NUDT5 C76 (UniProt Q9UKK9),0.157
19,TELO2 C367 (UniProt Q9Y4R8),0.0485
20,UNC93B1 C583 (UniProt Q9H1C4),2.06 (active)

row,Target,log2 ratio of iodoacetamide-alkyne labeling
1,UniProt Q9NQG6_C111,0.389
2,RNPEP C181 (UniProt Q9H4A4),0.0149
3,HECTD1 C1995 (UniProt Q9ULT8),0.345
4,SMC4 C190 (UniProt Q9NTJ3),0.109
5,ZDBF2 C628 (UniProt Q9HCK1),0.47
6,ATXN10 C354 (UniProt Q9UBB4),1.32 (active)
7,UniProt Q9UBD5_C158,1.13 (active)
8,RCC2 C428 (UniProt Q9P258),0.696
9,MDN1 C43 (UniProt Q9NU22),1.32 (active)
10,LSM7 C76 (UniProt Q9UK45),0.0557
11,TNKS1BP1 C1296 (UniProt Q9C0C2),0.451
12,ANAPC1 C1412 (UniProt Q9H1A4),0.0508
13,TLN1 C2243 (UniProt Q9Y490),0.0807
14,RNF126 C229 (UniProt Q9BV68),-0.457
15,KBTBD4 C455 (UniProt Q9NVX7),0.248
16,UniProt Q9P2P1_C1222,0.312
17,AFG3L2 C525 (UniProt Q9Y4W6),0.198
18,PNO1 C64 (UniProt Q9NRX1),0.367
19,ASPSCR1 C224 (UniProt Q9BZE9),1.02 (active)
20,CD2AP C540 (UniProt Q9Y5K6),0.456
